# About 1,300 (0.41%) of roughly 320,000 compounds were called active. Roughly 3% stayed inconclusive and do not appear here. The rule behind the calls is not given here. These entries were drawn from the full list. Measured potencies and affinities stand elsewhere.
# Experiment: growth inhibition of non-replicating M. tuberculosis (AID 488890);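 note: plate controls were DMSO cells for no effect and high antibiotic wells for full effect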
# Settings: Mycobacterium tuberculosis non-replicating, at 25 µM, stronger effect = higher value
row,Compound,inhibition
1,COc1ccc(C(=O)CC(=O)c2ccccc2O)cc1OC,22.7%
2,O=C(CCc1ccccc1)NNC(=O)c1cc(Cl)ccc1O,-5.64%
3,Cc1ccc(O)c(C(=O)CC(=O)c2cccc(F)c2)c1,-5.71%
4,O=C(CC(=O)c1ccccc1)Nc1ccc(Cl)cc1,51.8%
5,C/C(=N\NC(=O)CNc1cccc(Cl)c1C)C1CC1,2.17%
6,CC(=O)Nc1ccc(C(=O)N2CCN(S(=O)(=O)c3ccc4c(c3)OCCCO4)CC2)cc1,-1.17%
7,Cc1sc(NC(=O)C2=COCCO2)nc1-c1ccc(Cl)cc1,3.57%
8,c1ccc(CN2CCN(c3cnc4ccccc4n3)CC2)cc1,3.95%
9,COc1cc(C(=O)NC(=S)NNC(=O)[C@H]2C[C@@H]2c2ccccc2)cc(OC)c1OC,62.4%
10,COc1cc(OC)cc(C(=O)NC(=S)NNC(=O)[C@H]2C[C@@H]2c2ccccc2)c1,78.5%
11,CC(=O)NCCc1nc2cc(NS(=O)(=O)c3ccc(Cl)cc3)ccc2n1C,-19.6%
12,COCCCN(CC(=O)Nc1ccc(F)cc1)S(=O)(=O)c1cccs1,5.35%
13,NNC(=O)/C(=C/c1cccs1)NC(=O)c1ccccc1Cl,1.61%
14,Nc1ccc(C(=O)Nc2ccc(OC(F)(F)C(F)F)c(NC(=O)c3ccc(N)cc3)c2)cc1,20.7%
15,CCN(CC)S(=O)(=O)c1ccc(NS(=O)(=O)c2ccc(OC)c([N+](=O)[O-])c2)cc1,-6.27%
16,O=C(O)c1cn(C2CC2)c2cc(N3CCN(S(=O)(=O)c4ccc5c(c4)OCCO5)CC3)c(F)cc2c1=O,79.5%
17,CCOC(=O)c1cn(CC)c2cc(N3CCN(C)CC3)c(F)cc2c1=O,-0.72%
18,CCCCCCCC(=O)N1CCN(c2cc3c(cc2F)c(=O)c(C(=O)O)cn3CC)CC1,72.9%
19,CCn1cc(C(=O)NN)c(=O)c2cc(F)c(N3CCN(C)CC3)cc21,-3.82%
20,CCCCCCCCCC(=O)N1CCN(c2cc3c(cc2F)c(=O)c(C(=O)O)cn3CC)CC1,6.5%
21,CCCCCCCCC(=O)N1CCN(c2cc3c(cc2F)c(=O)c(C(=O)O)cn3CC)CC1,62.8%
22,CCc1ccc(/C=N/NC(=O)Cc2ccc(OC)c(OC)c2)s1,9.54%

row,Compound,inhibition
1,COC(=O)C1=C2SC(C)C(=O)N2C(N)=C(C#N)C1c1ccc(OC)c(OC)c1 (stereo not given),5.18%
2,CC(=O)c1ccc(NC(=O)CCC(=O)OCC(F)(F)C(F)F)cc1,-4.72%
3,CC(=O)Nc1ccccc1OCc1cnc(Cl)s1,21%
4,Cc1cc(S(=O)(=O)Nc2cc(C)c(O)c(C)c2)c(C)s1,13%
5,COc1ccc(-c2cc(NCCc3ccncc3)n3ncnc3n2)cc1,24.4%
6,COc1ccc(-c2cc(NCc3ccccn3)n3ncnc3n2)cc1,55.9%
7,C[C@H](CO)N1C[C@H](C)[C@@H](CN(C)S(=O)(=O)c2ccccc2)Oc2ccc(NC(=O)C3CC3)cc2C1=O,6.81%
8,Cc1cc(Br)ccc1SCC(=O)OCC(=O)NC1CCCC1,35.6%
9,Cc1csc(NC(=O)c2ccc(C(=O)Nc3nc(C)cs3)cc2)n1,-7.26%
10,COc1ccc(NC(=O)c2cc([N+](=O)[O-])ccc2N2CCCCC2)cc1,-7.4%
11,O=C(Nc1ccc(NC(=O)c2cccc([N+](=O)[O-])c2)cc1)c1cccc([N+](=O)[O-])c1,-7.47%
12,O=C(Nc1ccc([N+](=O)[O-])cc1)c1cncc(Br)c1,13.8%
13,O=C(Nc1ccc(N2CCCCC2)cc1)c1cc([N+](=O)[O-])cc([N+](=O)[O-])c1,14.1%
14,Cc1csc(NC(=O)c2ccc(C)c([N+](=O)[O-])c2)n1,5.36%
15,COc1ccc(NC(=O)c2cc([N+](=O)[O-])ccc2N2CCCC2)cc1,-2.99%
16,CC(=O)Nc1ccc(C(=O)NNC(=O)c2cc([N+](=O)[O-])cc([N+](=O)[O-])c2)cc1,16.3%
17,CC1=C(C(=O)c2ccccc2)C(c2ccc(N3CCOCC3)cc2)NC(=O)N1 (stereo not given),13.5%
18,COc1ccc(OC)c(S(=O)(=O)N2CCCC(C(=O)N3CCOCC3)C2)c1 (stereo not given),-3.68%
19,CN1CCN(C(=S)NC(=O)/C=C/c2ccccc2Cl)CC1,-10.3%
20,Cc1nc(C(=O)NCC(=O)c2ccc(Cl)cc2)c(C(F)(F)F)o1,75%
21,O=C(CCNC(=O)Cn1ccc2ccccc2c1=O)NCc1ccc(F)cc1Cl,-3.09%
22,NC(=O)CCC(NS(=O)(=O)c1ccc(Cl)cc1)C(=O)NCc1ccc(Cl)cc1 (stereo not given),0.33%

row,Compound,inhibition
1,Cc1cccc(-n2c(-c3ccc(Br)o3)n[nH]c2=S)c1,-15%
2,COc1cc(CNC2CCCC2)cc(Br)c1OCC(=O)Nc1ccccc1C,45.5%
3,CCOc1cccc(CNCCO)c1OCc1ccc(Cl)cc1Cl,42.6%
4,CCOc1cc(CNCCc2ccc(S(N)(=O)=O)cc2)cc(Cl)c1OCc1ccccc1,73%
5,COc1cc(CNC2CCCCCCC2)cc(Cl)c1OC,9.81%
6,COc1cc(CNC2CCCC2)cc(Cl)c1OCc1ccccc1F,78.7%
7,CCCCNCc1cc(Br)c(OCC(=O)NCc2ccccc2)c(OC)c1,68.2%
8,OCCNCc1ccc(OCc2ccc(Cl)cc2Cl)cc1,61.3%
9,COc1cc(CNCc2ccccc2)cc(Cl)c1OC,-13.6%
10,COc1ccc(-c2n[nH]c(=S)n2-c2ccc(C)cc2C)cc1,-17.9%
11,Cc1ccc(S(=O)(=O)CCc2nnc(N)s2)cc1C,4.5%
12,Cc1oc(-c2ccccc2F)nc1CSCC(=O)NC1CC1,-0.31%
13,Cc1c(CC(=O)O)c(=O)oc2c(C)c(OCc3ccccc3)ccc12,-3.08%
14,CCN(CC(=O)Nc1cccc(C(C)=O)c1)S(=O)(=O)c1ccccc1,-4.85%
15,O=C(c1cccnc1)N1CCN(S(=O)(=O)c2ccc3ccccc3c2)CC1,9.44%
16,CC(NC(=O)CN1C(=O)NC2(CCCC2)C1=O)c1ccc2ccccc2c1 (stereo not given),9.54%
17,CCN1CCC(NCCc2ccc(F)cc2)CC1,-11.9%
18,CN(C(=O)c1ccc2c(Cl)c3c(nc2c1)CCC3)c1ccccc1,32.3%
19,Cc1ccc(N(CC(=O)Nc2c(C)n(C)n(-c3ccccc3)c2=O)S(C)(=O)=O)c(C)c1,-0.1%
20,O=P(O)(O)COc1ccccc1P(=O)(c1ccccc1)c1ccccc1,-12.2%
21,Cc1noc(C)c1COC(=O)COc1cccc2c1OC(C)(C)C2,39.2%
22,Cc1noc(C)c1COC(=O)COc1ccc(C#N)cc1,38.3%

row,Compound,inhibition
1,O=C(Nc1ccc(N2CCN(C(=O)c3ccco3)CC2)cc1)c1cccs1,38.8%
2,O=C(Nc1ccc(N2CCN(C(=O)c3cccs3)CC2)c(Cl)c1)c1ccco1,9.48%
3,O=C(Nc1cccc(S(=O)(=O)N2CCCCCC2)c1)C1CCC1,-14%
4,COc1ccc(OCC(=O)NNC(=O)C(=O)Nc2ccc(C)cc2)cc1,7.2%
5,CCc1ccc(NC(=O)COc2cccc(-n3cnnn3)c2)cc1,23.8%
6,COC(=O)c1ccc(NC(=O)c2cccc(OC)c2)cc1,27.8%
7,CCc1ccc(NC(=O)Nc2cccc(OC)c2)cc1,60.4%
8,COc1ccc(OCC(=O)NNC(=O)C(=O)Nc2ccccc2)cc1,75.3%
9,COc1ccc(NC(=O)C(=O)NNC(=O)COc2ccc(OC)cc2)cc1,6.66%
10,CCCC(c1nnnn1Cc1ccco1)N1CCC(C(N)=O)CC1 (stereo not given),-17.6%
11,Cc1ccc(CN2CCSc3ccc(C(=O)NCc4ccccn4)cc32)cc1,29.8%
12,CC(=O)Nc1cccc(NC(=O)c2cc(-c3cccnc3)nc3ccc(Cl)cc23)c1,14.7%
13,CCc1ccc(N(CC(=O)NCc2ccco2)C(=O)CCC(=O)Nc2ccccn2)cc1,-13.9%
14,CCC(C)c1ccc(O)c(N)c1 (stereo not given),1.15%
15,CCC(C)c1ccc(O)c(NC(=O)c2cccnc2)c1 (stereo not given),5.33%
16,CC(C)CN(C(=O)COC(=O)C1=COCCO1)c1c(N)n(Cc2ccccc2)c(=O)[nH]c1=O,0.83%
17,O=C(CC1SC(N2CCOCC2)=NC1=O)Nc1cccc(C(F)(F)F)c1 (stereo not given),9.06%
18,COc1cccc(NC(=O)CCN2C(=O)c3ccc([N+](=O)[O-])cc3C2=O)c1,-4.23%
19,C=CCN1C(=O)C(CC(=O)Nc2ccccc2)S/C1=N/c1nccs1 (stereo not given),-1.19%
20,Cc1cc(=O)[nH]c(N2CCCC2)n1,-4.14%
21,Cc1cc(C)n(-c2nnc(C)c(=O)[nH]2)n1,1.82%
22,CCc1c(C)nc(SCc2cccnc2)[nH]c1=O,-9.77%

row,Compound,inhibition
1,Cc1nn(-c2cccc3cccnc23)c(=O)c2ccccc12,0.08%
2,O=C(Cc1ccc([N+](=O)[O-])cc1)N1CCCCCC1,5.47%
3,O=C(c1ccc(Oc2ccc([N+](=O)[O-])cc2)cc1)N1CCCCCC1,65.4%
4,Cc1ccccc1NC(=O)c1cccc(S(=O)(=O)N2CCOCC2)c1,-10.8%
5,OC(C#CCN1CCCC1)c1ccccc1 (stereo not given),-3.04%
6,c1csc(CN2CCOCC2)c1,-3.64%
7,COc1cc(C(=S)N2CCN(C(c3ccccc3)c3ccccc3)CC2)cc(OC)c1O,12.6%
8,CCCc1cc(=O)oc2c(C)c(OCC(=O)N3CCC[C@@H]3C(=O)O)ccc12,-11.2%
9,CCOC(=O)/C(=N\Nc1cc(Cl)ccc1Cl)N1CCN(CC)CC1,46%
10,COc1ccc(CN2C(=O)C(O)(CC(=O)c3ccc4c(c3)OCO4)c3ccccc32)cc1OC (stereo not given),12.6%
11,Cc1[nH]c2ccccc2c1C(=O)NS(=O)(=O)Nc1ccc(F)cc1,-2.71%
12,COc1ccccc1Oc1ccc(NC(=O)Cc2ccccc2)cc1,19.6%
13,O=c1ccc(=O)n(-c2ccccc2)[nH]1,20%
14,O=c1[nH][nH]c(=O)n1-c1ccccc1,-3.31%
15,CCOC(=O)c1cn(Cc2ccccc2)nn1,74.6%
16,CCOC(=O)c1cn(Cc2ccc(C)cc2)nn1,75.3%
17,CCc1nnc(NC(=O)CSc2nncc(=O)n2N)s1,-12.3%
18,Cn1cnnc1SCCNS(=O)(=O)c1ccccc1,2.23%
19,CCOC(=O)c1c(C)[nH]c(C(=O)OCC(=O)NCc2ccc(C)cc2)c1C,-10.5%
20,C/C(CC(=O)Nc1ccc(N(C)C)cc1)=N\NC(=O)c1ccc(Cl)cc1,8%
21,C/C(CC(=O)Nc1ccc(N(C)C)cc1)=N\NC(=O)c1ccc(F)cc1,8.75%
22,Cc1cc(C)c(S(=O)(=O)NCC(=O)NCc2ccco2)c(C)c1,0.05%
